# Inconclusive results are not listed. The source made the active and inactive calls. Rule for the calls: active = hit-call score of the fitted dose curve at least 0.9, where 1 is the maximum; inconclusive = response in the unintended direction; inactive = score below 0.9.
# Tested on: not listed separately
# Assay: ACEA_AR_antagonist_AUC_viability: ACEA Biosciences xCELLigence Real-Time Cell Analysis on Androgen Receptor Antagonism for Viability (AID 2283776);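 note: 22Rv1 human prostate cancer cells growing on impedance electrode plates; area under impedance growth curve at 80 h after dosing as viability; hits lower the growth signal relative to DMSO meaning cytotoxicity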
# How it was run: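 Impedance read-out (RT-CES): area under growth curve at 80 h post-dose, loss of signal scored vs DMSO baseline. 22Rv1 cells; 8-pt 1:4 series, top 100 uM final, ≤0.5% DMSO; biological duplicate.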
SMILES,AC50,outcome
Oc1ccc2c(c1)-c1ccccc1C2,41.8 µM (active),–
COCCOCCOCCOC,24.2 µM (active),–
CCOCCO,–,inactive
Nc1nc2ncc(CNc3ccc(C(=O)N[C@@H](CCC(=O)O)C(=O)O)cc3)nc2c(=O)[nH]1,–,inactive
C1N2CN3CN1CN(C2)C3,–,inactive
CCOC(=O)c1ccc(C2CCC(NC[C@H](O)COc3ccc(O)c(NS(C)(=O)=O)c3)CC2)cc1 (stereo not given in full),24.4 µM (active),–
CC(C)=CCCC(C)=CC=O,–,inactive
Cc1c(-c2cccnc2)c2ccccc2n1CCCCC(=O)O,22.8 µM (active),–
CC[C@H](C)C(=O)O[C@H]1C[C@@H](C)C=C2C=C[C@H](C)[C@H](CC[C@@H]3C[C@@H](O)CC(=O)O3)[C@H]21,50 µM (active),–
CC(C)=CCCC(C)CCO (stereo not given),–,inactive
CCNc1ccccc1,–,inactive
CCOC(=O)COc1ccc2c(c1)CC(NCC(O)c1cccc(Cl)c1)CC2 (stereo not given),24.1 µM (active),–
COc1ccc(-n2nc(C(F)F)cc2-c2ccc(S(C)=O)cc2)cc1 (stereo not given),–,inactive
Cc1ccc(C)c(O)c1,–,inactive
Cc1ccc(O)cc1,–,inactive
CCCC(=O)OCC,–,inactive
CCCCC(CC)COC(=O)c1ccc(C(=O)OCC(CC)CCCC)cc1 (stereo not given),–,inactive
CCn1nc(Cc2ccccc2)cc1C1CCN(C[C@H]2C[C@H](N(C)[C@@H](C(=O)O)C(C)C)C[C@@H]2c2cccc(F)c2)CC1,45 µM (active),–
CC(=O)OC[C@H]1O[C@@](COC(C)=O)(O[C@H]2O[C@H](COC(C)=O)[C@@H](OC(C)=O)[C@H](OC(C)=O)[C@H]2OC(C)=O)[C@@H](OC(C)=O)[C@@H]1OC(C)=O,–,inactive
CC1(C)C(=O)N(Br)C(=O)N1Br,–,inactive

# Tested on: not listed separately
# Assay: ACEA_ER_AUC_viability: ACEA Biosciences xCELLigence Real-Time Cell Analysis on Estrogen Receptor Agonism for Viability (AID 2283782);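 note: continuous compound exposure with impedance area under curve over 80 h; hit means loss of impedance signal meaning reduced cell growth or viability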
# How it was run: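 T-47D human breast cells in phenol red-free RPMI1640 with 10% charcoal-stripped FBS were dosed with an 8-point 1:4 dilution series from 100 uM top final concentration, in duplicate. Impedance-based growth was followed for 80 h; AUC analysed versus DMSO.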
SMILES,outcome,AC50
O=C(O)c1cccc(Oc2ccccc2)c1,inactive,–
Oc1ccc2c(c1)-c1ccccc1C2,–,79.2 µM (active)
COc1cccc(-c2ccc(/C=C\CN3CCCCCC3)cc2Cl)c1,–,56.3 µM (active)
CCOCCO,inactive,–
O=C1CCC(N2C(=O)c3ccccc3C2=O)C(=O)N1 (stereo not given),inactive,–
C1N2CN3CN1CN(C2)C3,inactive,–
CCOC(=O)c1ccc(C2CCC(NC[C@H](O)COc3ccc(O)c(NS(C)(=O)=O)c3)CC2)cc1 (stereo not given in full),–,5.31 µM (active)
Cc1c(-c2cccnc2)c2ccccc2n1CCCCC(=O)O,–,17.3 µM (active)
CC[C@H](C)C(=O)O[C@H]1C[C@@H](C)C=C2C=C[C@H](C)[C@H](CC[C@@H]3C[C@@H](O)CC(=O)O3)[C@H]21,–,28.2 µM (active)
CN(C)c1ccc(N=NS(=O)(=O)O)cc1,inactive,–
CC(C)=CCCC(C)CCO (stereo not given),inactive,–
CCNc1ccccc1,inactive,–
CCOC(=O)COc1ccc2c(c1)CC(NCC(O)c1cccc(Cl)c1)CC2 (stereo not given),–,16.2 µM (active)
Cc1ccc(C)c(O)c1,inactive,–
C[C@](N)(Cc1ccc(O)c(O)c1)C(=O)O,inactive,–
CNS(=O)(=O)c1cc(C(=O)N2CCC(CCN3C4CCC3CC(n3c(C)nc5ccccc53)C4)(c3cccc(F)c3)CC2)c(Cl)cc1F (stereo not given),–,19.2 µM (active)
Cc1ccc(O)cc1,inactive,–
CCCC(=O)OCC,inactive,–
COc1ccc2sc(C(=O)Nc3nnn[nH]3)c(OC(C)C)c2c1,–,9.87 µM (active)
On1ccccc1=S,–,88.8 µM (active)
CCCCC(CC)COC(=O)c1ccc(C(=O)OCC(CC)CCCC)cc1 (stereo not given),–,80 µM (active)
Cc1ccc(S(=O)(=O)O)cc1C,inactive,–
CCn1nc(Cc2ccccc2)cc1C1CCN(C[C@H]2C[C@H](N(C)[C@@H](C(=O)O)C(C)C)C[C@@H]2c2cccc(F)c2)CC1,–,7.91 µM (active)
C=CC(=C)CCC=C(C)C,inactive,–
Cn1c(=O)c2c(ncn2C)n(C)c1=O,inactive,–
CCc1cc(SCc2sc(-c3ccc(C(F)(F)F)cc3)nc2CN2CCN(c3ccc(OC)cc3)CC2)ccc1OCC(=O)O,–,34.5 µM (active)
CC(C)CCCCCCCOC(=O)CCCCC(=O)OCCCCCCCC(C)C,inactive,–
CCOc1cccc(-n2cc(C(=O)N3CCN(c4cc(C(=O)O)c5ccccc5c4)CC3)nc2-c2ccc(C)cc2)c1,inactive,–

# Biological target: AR (gene 367) (UniProt P10275)
# Sequence (P10275 whole entry, looked up): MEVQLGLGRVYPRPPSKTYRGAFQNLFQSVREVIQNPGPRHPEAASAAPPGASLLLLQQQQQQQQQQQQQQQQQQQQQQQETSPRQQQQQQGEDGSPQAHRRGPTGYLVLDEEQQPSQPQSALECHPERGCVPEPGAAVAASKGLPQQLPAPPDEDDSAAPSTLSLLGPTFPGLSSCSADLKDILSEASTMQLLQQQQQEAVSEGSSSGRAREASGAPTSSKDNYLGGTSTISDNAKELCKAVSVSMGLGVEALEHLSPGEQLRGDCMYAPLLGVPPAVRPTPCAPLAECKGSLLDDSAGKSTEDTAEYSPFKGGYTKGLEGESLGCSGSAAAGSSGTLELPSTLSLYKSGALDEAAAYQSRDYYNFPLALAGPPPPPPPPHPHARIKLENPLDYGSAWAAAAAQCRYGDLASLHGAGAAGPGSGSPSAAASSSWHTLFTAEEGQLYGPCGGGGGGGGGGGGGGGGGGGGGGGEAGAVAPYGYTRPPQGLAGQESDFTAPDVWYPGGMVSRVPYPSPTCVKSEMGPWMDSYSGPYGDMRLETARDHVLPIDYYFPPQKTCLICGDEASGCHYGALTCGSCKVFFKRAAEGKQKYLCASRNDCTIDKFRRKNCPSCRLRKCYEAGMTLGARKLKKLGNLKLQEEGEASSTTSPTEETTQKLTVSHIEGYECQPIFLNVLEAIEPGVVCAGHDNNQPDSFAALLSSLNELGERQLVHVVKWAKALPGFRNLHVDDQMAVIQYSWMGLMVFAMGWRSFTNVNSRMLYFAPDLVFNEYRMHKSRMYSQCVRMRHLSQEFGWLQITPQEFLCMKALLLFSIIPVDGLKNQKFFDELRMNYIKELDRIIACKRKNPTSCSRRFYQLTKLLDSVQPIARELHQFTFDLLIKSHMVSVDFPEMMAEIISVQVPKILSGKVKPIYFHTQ
# Assay: ACEA_AR_agonist_80hr: ACEA Biosciences xCELLigence Real-Time Cell Analysis on Androgen Receptor Agonism for Proliferation (AID 2283783);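 note: hits increase impedance growth signal above DMSO baseline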
# How it was run: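 22Rv1 human prostate cancer cells were seeded after preconditioning in assay medium and monitored overnight, then dosed in an eight-point 1:4 dilution series from 100 uM (≤0.5% DMSO). Impedance-based growth was read at 80 h, gain-of-signal versus DMSO.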
SMILES,outcome,AC50
Oc1ccc2c(c1)-c1ccccc1C2,inactive,–
C1N2CN3CN1CN(C2)C3,inactive,–
CN(C)c1ccc(N=NS(=O)(=O)O)cc1,–,10.7 µM (active)
CC(C)=CCC/C(C)=C\CO,inactive,–
O=C(O)c1cccc(N(Cc2cccnc2)c2ccc(OC(F)F)c(OC(F)F)c2)c1,–,10.5 µM (active)
CCCN(C1CCN(C(=O)C2CCNCC2)CC1)[C@@H]1CCc2ccc(OC)cc2C1,inactive,–
CCCCC(CC)COC(=O)c1ccc(C(=O)OCC(CC)CCCC)cc1 (stereo not given),inactive,–
